Test results reported in PubChem BioAssay AID434958 (Southern Research Specialized Biocontainment Screening …, 2010).
About 400 (33%) of roughly 1,200 compounds were called active. Not all results are given here. Potency and affinity values are given separately. Values without a mark were called inactive. How the calls were made is not given here.

assay: mammalian cell cytotoxicity, dose response, cytotoxicity control (AID 434958); details: cytotoxicity counter-screen; series mostly up to 40 µM; viability: at the top concentration;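 further: cells exposed to compound for 72 hours before readout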

| SMILES | viability [%] |
| --- | --- |
| COC(=O)c1ccc(/C=N/NC(=O)c2cccc(F)c2)cc1 | 94.4 |
| COc1cc(/C=C/C(=O)NC(C)(C)C)ccc1OCc1ccccc1 | 91.2 |
| COc1ccc(/C=C/C(=O)N(C(C)C)C(C)C)cc1Br | 97 |
| COc1ccc2ccccc2c1/C=N/NC(=O)c1cccc(Br)c1 | 82.7 |
| CC1(C)CC(=O)c2cc(C(=O)NCc3ccco3)c(=O)n(-c3ccccc3)c2C1 | 96.6 |
| CCC1(c2ccc(Cl)cc2)NC(=S)N(c2ccc(C)cc2)N1 (centres undefined) | 95.2 |
| CC(=O)NC(=S)Nc1ccc(NC(=O)c2cccnc2Cl)cc1 | 95.4 |
| CCCCN=C1CC(C)(C)CC(=O)/C1=C(/O)CCC | 101 |
| CCOC(=O)c1c(C)[nH]c(C(=O)COC(=O)CCC2CCCC2)c1C | 105 |
| CCOc1ccc2nc(SC3CC(=O)N(c4cccc(OC)c4)C3=O)sc2c1 (centres undefined) | 100 |
| CCc1cc2c(=O)oc(-c3ccccc3F)nc2s1 | 104 |
| CCCCN1C(=O)c2ccc(C(=O)Nc3cccc(C)c3C)cc2C1=O | 98.7 |
| CCOC(=O)c1nc(N2CCN(C(=O)OCC)CC2)c2c3c(sc2n1)CCCC3 | 86.8 |
| CC(=O)Nc1ccc(C(=O)N(C2=NC(C)CS2)c2ccc(Cl)cc2)cc1 (centres undefined) | 84.4 |
| COc1ccc(C2C(C#N)=C(SCC(=O)Nc3ccc(C)cc3)NC3=C2C(=O)CC(C)(C)C3)cc1 (centres undefined) | 84.9 |
| CCCCNC(=O)c1onc(CSc2ccccc2CC)c1C(=O)O | 99.5 |
| CCCC(=O)Nc1ccc(NC(=S)NC(=O)c2cccs2)cc1 | 96.4 |
| CCCC(=O)N1CCN(c2ccc(NC(=S)NC(=O)CC)cc2)CC1 | 83.8 |
| Cc1ccc(C(=O)OCCN2CCN(c3ncc(C(F)(F)F)cc3Cl)CC2)cc1 | 89.8 |
| N#Cc1c(-c2cccs2)cc(-c2ccccn2)nc1N | 87.3 |
| Cc1cc(C)c2c(N)c(S(=O)c3ccc(C(C)(C)C)cc3)sc2n1 (centres undefined) | 102 |
| CC(=O)c1ccc(OCCCC(=O)OCC(=O)N2CCN(c3ccccc3)CC2)cc1 | 100 |
| Cc1nnc(SCc2cccc(Cl)c2)n(N)c1=O | 95.2 |

| SMILES | viability [%] |
| --- | --- |
| Cc1cccc(/C=N\NC(=O)c2csnn2)c1 | 99.9 |
| O=C(Cc1ccc(Cl)cc1Cl)Nc1ccc(OC(F)F)c(Cl)c1 | 104 |
| CCOC(=O)Cn1c(C)cc(=O)c2cccc(C)c21 | 105 |
| O=C(Nc1ccccc1Br)c1cccc2ccccc12 | 91.8 |
| Cc1ccn2c(CNCCn3nc(C)cc3C)c(C(=O)N3CCCCCC3)nc2c1 | 98.5 |
| COc1ccc(C(=O)NC(=S)NC(C)(C)C)cc1Br | 82.4 |
| COc1ccc(C2(CNC(=O)c3cc([N+](=O)[O-])cc([N+](=O)[O-])c3)CCCC2)cc1OC | 95.8 |
| CN1C2CCC1CC(OC(=O)c1ccc([N+](=O)[O-])cc1)C2 (centres undefined) | 104 |
| CCC(=O)c1ccc(OCc2ccc(C(=O)OC)cc2)c(OC)c1 | 106 |
| O=C(COC(=O)Cc1ccc(S(=O)(=O)N2CCCCC2)s1)Nc1ccc2c(c1)OCO2 | 97 |
| CC(=O)Nc1ccc(SCC(=O)c2cc(C)n(CC(F)(F)F)c2C)cc1 | 95.3 |
| CCOC(=O)Cn1c(=NC(=O)C2CC2)sc2c(C)cc(C)cc21 | 97.5 |
| O=C(OCC(=O)N(Cc1ccccc1)C1CCS(=O)(=O)C1)c1cc2c(s1)CCCC2 (centres undefined) | 87.1 |
| O=C(COc1ccccc1[N+](=O)[O-])N(Cc1cccc(Br)c1)C1CCS(=O)(=O)C1 (centres undefined) | 95 |
| Cc1ccc(C(=O)NCC2(c3ccccc3)CCCC2)cc1 | 81 |
| COCCNC(C(=O)Nc1ccc(C)cc1[N+](=O)[O-])c1ccccc1 (centres undefined) | 96.9 |
| CC(NC(=O)CSc1nc2ccccc2c(=O)[nH]1)c1ccccc1 (centres undefined) | 91.8 |
| CCOC(=O)COc1nc(-c2ccc(Cl)cc2)cc(-c2ccco2)c1C#N | 98.2 |
| CN(c1ccc(OCC(=O)OCC(=O)c2c(N)n(C)c(=O)n(C)c2=O)cc1)S(=O)(=O)c1ccc2ccccc2c1 | 99.8 |
| CC1(C)CC(CCNC(=O)CCl)(c2ccccc2)CCO1 (centres undefined) | 81.7 |
| Cn1ccnc1C(=O)Cc1ccc([N+](=O)[O-])cc1 | 94.1 |
| CCOC(=O)c1sc(NC(=O)CSc2n[nH]c(CC(C)C)n2)nc1C | 86.7 |
| CCOC(=O)c1c(NC(=O)C(=O)N/N=C/c2ccccc2OC)sc2c1CCCCC2 | 96.4 |

| SMILES | viability [%] |
| --- | --- |
| Cc1ccccc1C(=O)NC(=S)Nc1sc2c(c1C#N)CCC(C)C2 (centres undefined) | 90.5 |
| Cc1cc(C(=O)CSc2nnnn2-c2ccccc2)c(C)n1-c1ccc2c(c1)OCO2 | 81.2 |
| O=C(Nc1nc(-c2ccc(F)c(F)c2)cs1)c1cnccn1 | 82.3 |
| COc1c(NC(C)=O)c2ccccc2c2ccccc12 | 106 |
| COc1ccc2nc(SCc3cccc(C)c3)nc(C)c2c1 | 85.5 |
| NC(=S)N/N=C/c1cccc(/C=N/NC(N)=S)c1 | 93.9 |
| O=C(Cn1c(=O)c2cccn2c2ccccc21)NCCc1ccc(Cl)cc1 | 104 |
| Cc1ccc(-n2ncc3c(=O)n(CC#N)cnc32)cc1C | 89 |
| COc1ccc(C2CC(c3c(-c4ccccc4)c4cc(Cl)ccc4[nH]c3=O)=NN2S(C)(=O)=O)cc1 (centres undefined) | 85.1 |
| CC(=O)c1sc(N/N=C\c2ccc(N(C)C)cc2)nc1C | 96.8 |
| CC(C)c1ccc(/C=C/C(=O)NC2CCCCC2)cc1 | 101 |
| CN(C)/N=C/c1ccc(/C=N/NC(N)=S)o1 | 95.5 |
| O=C(N/N=C/c1cccc(Br)c1)c1ccc(Cn2cc(Br)cn2)o1 | 100 |
| O=C1OC(c2ccco2)=N/C1=C\c1ccc(-c2cccc(C(F)(F)F)c2)o1 | 90.5 |
| CC1(C)C2CC=C(/C=N/NC(=O)c3ccccc3O)C1C2 (centres undefined) | 88.5 |
| CC1=NN(c2ccccc2)C(=O)/C1=C/c1c(O)[nH]c(=S)[nH]c1=O | 96.3 |
| Cc1cc(N2CCN(c3ccccc3)CC2)nc2ccccc12 | 85.2 |
| COc1ccc(NC(=O)C(Cc2ccccc2)n2cccc2)c(OC)c1 (centres undefined) | 97.5 |
| CCCN1C(=O)c2ccc(C(=O)Nc3cc(C)on3)cc2C1=O | 99.8 |
| COc1ccc(OC)c(NC(=O)CSC2=C(C#N)C(c3ccco3)C3=C(CCCC3=O)N2)c1 (centres undefined) | 89.4 |
| CC(=O)c1ccc(-n2c(C)ccc2-c2ccccc2)cc1 | 91.2 |
| COc1cc(NC(=S)NC(=O)c2cccs2)ccc1NC(=O)C(C)C | 86.8 |
| Cc1ccc(/C=C/C(=O)OCC(=O)NC(C)c2ccccc2)o1 (centres undefined) | 95.2 |
